Test results from PubChem BioAssay (NCATS).
“And” between values parts separate entries of the source, which are not always exact repeats. Equal values may be shown once. Records with an inconclusive call do not appear. A call without a number means that no potency is given here. The source made the active and inactive calls. Unless noted, the call rests on the fitted dose curve; in most records, active means well fitted curve in the direction sought with a large enough effect; inconclusive means small, poorly fitted or top-dose-only effect, or another doubt; inactive means no such curve, though single readings can be large; an effect the other way counts as inactive or inconclusive.

Assays:
[1] = Cellular Toxicity (caspase-3) SHSY5Y (AID 657)
Summary of the method: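 Luminescent Caspase-Glo 3/7 read-out, 1 hr room temperature, follows 16 hours of compound treatment of SH-SY5Y cells at 37 °C. Normalization: DMSO basal, 10 uM staurosporine as 100%; AC50 values from Hill-equation concentration-response fits.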

[2] = MultiTox-Fluor Cytotoxicity Assay - LYMP1-001 - Live Cells (AID 947); further: potency means the concentration at half of the fitted maximal effect
[3] = Cell Viability - LYMP1-002 - Assay at 16 hr (AID 948); further: potency means the concentration at half of the fitted maximal effect
Summary of the method: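 ATP luminescence (CellTiter-Glo) was measured after 16 hr compound exposure at 37 C of 2500 lymphoblastoid LYMP1-002 cells per well. Concentration-response curves were fitted with the Hill equation to give AC50.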

[4] = Cell Viability - LYMP1-003 - Assay at 40 hr (AID 964); further: nearly all actives have a fitted effect of over 60% in size; further: potency means the concentration at half of the fitted maximal effect
Summary of the method: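 Viability is taken as cellular ATP, read by CellTiter-Glo luminescence after 40 h of compound exposure at 37 C. Cells: human lymphoblastoid line LYMP1-003 at 2500/well; AC50 values derived by Hill-equation fitting of concentration-response data.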

[5] = Cell Viability - LYMP2-005 (AID 967); further: potency means the concentration at half of the fitted maximal effect
Summary of the method: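 LYMP2-005 human lymphoblastoid cells (2500/well) were treated with compounds for 24 h at 37 C. Intracellular ATP was then measured by CellTiter-Glo luminescence after 30 min at room temperature. AC50 values came from Hill-equation fits of qHTS concentration-response data.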

[6] = Cell Viability - LYMP2-009 (AID 968); further: nearly all actives have a fitted effect of over 55% in size; further: potency means the concentration at half of the fitted maximal effect
[7] = Cell Viability - LYMP2-011 (AID 969); further: nearly all actives have a fitted effect of over 60% in size; further: potency means the concentration at half of the fitted maximal effect
Summary of the method: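 Cytotoxicity qHTS with ATP content as read-out: lymphoblastoid cells (2500/well) exposed to compound for 24 h at 37 C, then luciferase luminescence measured. Concentration-response data fitted with the standard Hill equation to give AC50.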

[8] = Cell Viability - LYMP2-017 (AID 972); further: nearly all actives have a fitted effect of over 55% in size; further: potency means the concentration at half of the fitted maximal effect
Summary of the method: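 CellTiter-Glo luminescence (cellular ATP, 30 min RT) measured cytotoxicity after 24 hr compound treatment at 37 C. Cells were a human lymphoblastoid line, LYMP2-017, plated at 2500/well and incubated 5 hr first; concentration-response fitted with Hill equation for AC50.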

[9] = Cell Viability - LYMP2-021 (AID 974); further: nearly all actives have a fitted effect of over 55% in size; further: potency means the concentration at half of the fitted maximal effect
Summary of the method: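 AC50 values come from Hill-equation fits to CellTiter-Glo luminescence (ATP content), read after 24 hour compound exposure at 37 C of 2500 LYMP2-021 lymphoblastoid cells/well; tetraoctylammonium bromide as positive control.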

[10] = Cell Viability - LYMP2-023 (AID 975); further: nearly all actives have a fitted effect of over 55% in size; further: potency means the concentration at half of the fitted maximal effect
Summary of the method: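 Intracellular ATP, read by CellTiter-Glo luminescence, reports viability after 24 hr compound exposure at 37 C. 2500 lymphoblastoid cells/well (LYMP2-023) seeded 5 hr beforehand; Hill fits give AC50; positive control tetraoctylammonium bromide.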

[11] = Cell Viability - LYMP2-025 (AID 976); further: potency means the concentration at half of the fitted maximal effect
Summary of the method: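 Cytotoxicity read as loss of intracellular ATP (luciferase luminescence) after 24 h compound treatment at 37 C. Uses LYMP2-025 lymphoblastoid cells in 1536-well format; Hill-equation modelling gives AC50; tetraoctylammonium bromide as positive control.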

[12] = Cell Viability - LYMP2-007 (AID 979);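 further: cells exposed to compound for 24 h before reading; nearly all actives have a fitted effect of over 60% in size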; further: potency means the concentration at half of the fitted maximal effect
Summary of the method: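 AC50 values come from Hill-equation fits of luminescent intracellular ATP (CellTiter-Glo, 30 min, room temperature) following 24 h compound exposure at 37 C. Cells: LYMP2-007 lymphoblastoid line, 2500 per well, in complete culture medium.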

[13] = Cell Viability - LYMP2-020 (AID 986); further: nearly all actives have a fitted effect of over 55% in size; further: potency means the concentration at half of the fitted maximal effect
Summary of the method: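 Cytotoxicity in qHTS format: luminescent ATP readout from CellTiter-Glo after 24 h compound exposure at 37 C in complete medium. LYMP2-020 lymphoblastoid cells were seeded at 2500/well; concentration-response data fitted to the Hill equation for AC50.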

[14] = Cell Viability - LYMP1-002 - Assay at 24 hr (AID 993); further: potency means the concentration at half of the fitted maximal effect
Summary of the method: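 qHTS cytotoxicity at 24 h: CellTiter-Glo ATP luminescence in lymphoblastoid line LYMP1-002 incubated with compound at 37 °C. Concentration-response modeled with the Hill equation for AC50; tetraoctylammonium bromide served as positive control.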

[15] = Cell Viability - LYMP1-002 - Assay at 40 hr (AID 994); further: nearly all actives have a fitted effect of over 60% in size; further: potency means the concentration at half of the fitted maximal effect
Summary of the method: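 Cytotoxicity was read as loss of cellular ATP (CellTiter-Glo luminescence) after 40 hr compound exposure at 37 C of 2500 LYMP1-002 lymphoblastoid cells per well. Concentration-response data were fitted with the standard Hill equation to give AC50.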

[16] = molecular target: Voltage-gated inwardly rectifying potassium channel KCNH2 (Homo sapiens) (UniProt Q12809); experiment: qHTS Assay for Small Molecule Inhibitors of the Human hERG Channel Activity (AID 588834);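 further: lower thallium flux fluorescence means stronger hERG block; nearly all actives have a fitted effect of over 50% in size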; further: potency means the concentration at half of the fitted maximal effect
Sequence of Voltage-gated inwardly rectifying potassium channel KCNH2 (Homo sapiens) (Q12809 whole entry, looked up): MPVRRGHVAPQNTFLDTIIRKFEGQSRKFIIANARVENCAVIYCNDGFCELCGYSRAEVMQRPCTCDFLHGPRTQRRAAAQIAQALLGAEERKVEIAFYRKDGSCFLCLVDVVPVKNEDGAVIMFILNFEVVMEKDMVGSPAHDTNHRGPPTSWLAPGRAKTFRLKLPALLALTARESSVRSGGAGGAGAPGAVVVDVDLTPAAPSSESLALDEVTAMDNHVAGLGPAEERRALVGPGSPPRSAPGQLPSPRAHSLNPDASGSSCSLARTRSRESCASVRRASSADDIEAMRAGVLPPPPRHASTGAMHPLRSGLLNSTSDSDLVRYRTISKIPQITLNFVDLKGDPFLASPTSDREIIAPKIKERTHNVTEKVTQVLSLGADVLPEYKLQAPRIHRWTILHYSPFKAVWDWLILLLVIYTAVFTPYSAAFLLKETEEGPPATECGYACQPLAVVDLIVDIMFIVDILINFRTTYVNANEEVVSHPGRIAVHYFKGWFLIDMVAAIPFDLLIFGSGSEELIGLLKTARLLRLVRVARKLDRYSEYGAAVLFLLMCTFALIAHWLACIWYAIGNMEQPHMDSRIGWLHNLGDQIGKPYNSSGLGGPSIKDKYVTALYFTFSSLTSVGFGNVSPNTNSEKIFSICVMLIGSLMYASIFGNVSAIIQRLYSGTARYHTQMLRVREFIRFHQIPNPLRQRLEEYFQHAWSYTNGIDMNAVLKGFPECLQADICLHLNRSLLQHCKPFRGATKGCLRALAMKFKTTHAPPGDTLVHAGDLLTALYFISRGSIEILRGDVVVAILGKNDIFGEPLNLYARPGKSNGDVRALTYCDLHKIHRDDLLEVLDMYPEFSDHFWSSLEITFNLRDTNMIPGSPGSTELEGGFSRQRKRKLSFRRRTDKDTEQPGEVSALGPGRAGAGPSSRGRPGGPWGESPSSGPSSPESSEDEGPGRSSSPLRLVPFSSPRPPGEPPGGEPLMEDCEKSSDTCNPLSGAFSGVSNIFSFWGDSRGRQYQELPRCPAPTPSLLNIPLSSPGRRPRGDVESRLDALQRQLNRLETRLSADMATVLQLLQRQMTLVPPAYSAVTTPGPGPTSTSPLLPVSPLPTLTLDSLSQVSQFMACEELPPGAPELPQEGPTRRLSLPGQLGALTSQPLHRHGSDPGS
Summary of the method: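 hERG block measured as reduced thallium-dye (FluxOR) fluorescence after stimulation buffer addition, read over 2 min. Cells were hERG-BacMam-transduced U2OS exposed to compound ~10 min […]; concentration-response fitted with Hill equation for AC50.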

[17] = qHTS assay for small molecule disruptors of the mitochondrial membrane potential - 5 hr assay (AID 651755; calls by dose curve; further: nearly all actives have a fitted effect of over 40% in size; further: potency means the concentration at half of the fitted maximal effect)
Summary of the method: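 Membrane-potential dye readout: red aggregate (540 ex/590 em) versus green monomer (490 ex/535 em) fluorescence after 30 min dye loading, following 5 hr compound exposure at 37C of overnight-plated HepG2 cells.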

[18] = qHTS assay for small molecule antagonists of the retinoid-related orphan receptor gamma (ROR-gamma) signaling pathway - cell viability counter screen (AID 720652; active means well fitted curve in the direction sought with a large enough effect in the repeat runs; an effect the other way counts as inactive or inconclusive;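 further: compound exposure lasted 16 hr before ATP read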; further: potency means the concentration at half of the fitted maximal effect)
Summary of the method: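 Cytotoxicity counter screen: intracellular ATP (CellTiter-Glo luminescence) measured in the doxycycline-induced CHO RORE-luciferase reporter line after 16 hr compound exposure at 37 C, 5% CO2.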

[19] = Cellular Toxicity (caspase-3) BJ (AID 658)
Summary of the method: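 Caspase-Glo 3/7 luminescence, read 1 hr after reagent at room temperature, in normal BJ fibroblasts exposed 16 hours at 37 °C. AC50 values from Hill-equation concentration-response, scaled between DMSO basal and 10 uM staurosporine as 100%.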

[20] = Cell Viability - LYMP2-012 (AID 982); further: potency means the concentration at half of the fitted maximal effect

N#CC(Cl)Cl
Potency [1]: inactive
Potency [2]: inactive
Potency [3]: inactive
Potency [4]: inactive
Potency [5]: inactive
Potency [6]: 15.8 µM (active)
Potency [7]: 20 µM (active)
Potency [8]: 39.8 µM (active)
Potency [9]: 25.1 µM (active)
Potency [10]: 25.1 µM (active)
Potency [11]: 39.8 µM (active)
Potency [12]: 20 µM (active)
Potency [13]: 10 µM (active)
Potency [14]: inactive
Potency [15]: inactive
Potency [16]: inactive
Potency [17]: inactive
Potency [18]: 21.1 µM (active)

COP(=O)(OC)O/C(=C\Cl)c1cc(Cl)c(Cl)cc1Cl
outcome [19]: inactive
Potency [2]: inactive
Potency [3]: inactive
Potency [4]: inactive
Potency [6]: inactive
Potency [7]: inactive
Potency [10]: inactive
Potency [11]: inactive
Potency [20]: 50.1 µM (active)
Potency [13]: inactive
Potency [14]: inactive
Potency [15]: inactive
Potency [16]: inactive
Potency [18]: inactive

CC(C)CC(C)Nc1ccc(Nc2ccccc2)cc1 (configuration not stated)
Potency [1]: inactive
outcome [19]: inactive
Potency [3]: 50.1 µM (active)
Potency [4]: 31.6 µM (active)
Potency [5]: 31.6 µM (active)
Potency [7]: 50.1 µM (active)
Potency [8]: 50.1 µM (active)
Potency [9]: 50.1 µM (active)
Potency [10]: 50.1 µM (active)
Potency [12]: 39.8 µM (active)
Potency [20]: 39.8 µM (active)
Potency [13]: 39.8 µM (active)
Potency [14]: 39.8 µM (active)
Potency [15]: 31.6 µM (active)
Potency [16]: 20 µM (active)
Potency [18]: 59.6 µM (active)

O=C(CCl)c1ccccc1
Potency [1]: inactive
outcome [19]: inactive
Potency [3]: 79.4 µM (active)
Potency [5]: 10 µM (active)
Potency [6]: 10 µM (active)
Potency [7]: 12.6 µM (active)
Potency [8]: 10 µM (active)
Potency [9]: 10 µM (active)
Potency [10]: 12.6 µM (active)
Potency [11]: 12.6 µM (active)
Potency [12]: 10 µM (active)
Potency [20]: 10 µM (active)
Potency [13]: 7.94 µM (active)
Potency [15]: inactive
Potency [16]: inactive
Potency [17]: inactive
Potency [18]: 29.8 µM (active)

Nc1ccccc1C(=O)OCCc1ccccc1
Potency [1]: inactive
outcome [19]: inactive
Potency [2]: inactive
Potency [3]: inactive
Potency [4]: inactive
Potency [5]: inactive
Potency [6]: inactive
Potency [7]: inactive
Potency [8]: inactive
Potency [9]: inactive
Potency [10]: inactive
Potency [11]: inactive
Potency [12]: inactive
Potency [20]: inactive
Potency [13]: inactive
Potency [14]: inactive
Potency [15]: inactive
Potency [17]: inactive
Potency [18]: inactive

CCCCCCCCn1sccc1=O
Potency [1]: inactive
outcome [19]: inactive
Potency [2]: 31.6 µM (active)
Potency [3]: 15.8 µM (active)
Potency [4]: 25.1 µM (active)
Potency [5]: 3.98 µM (active)
Potency [6]: 5.01 µM (active)
Potency [7]: 6.31 µM (active)
Potency [8]: 3.98 µM (active)
Potency [9]: 3.98 µM (active)
Potency [10]: 6.31 µM (active)
Potency [11]: 6.31 µM (active)
Potency [12]: 2.51 µM (active)
Potency [20]: 3.98 µM (active)
Potency [13]: 3.98 µM (active)
Potency [14]: 12.6 µM (active)
Potency [15]: 15.8 µM (active)
Potency [17]: inactive

CN(C)c1ccc(N=O)cc1
Potency [1]: inactive
outcome [19]: inactive
Potency [2]: 10 µM (active)
Potency [3]: 7.94 µM (active)
Potency [4]: 3.98 µM (active)
Potency [5]: 0.794 µM (active)
Potency [6]: 1 µM (active)
Potency [7]: 2 µM (active)
Potency [8]: 1 µM (active)
Potency [9]: 0.794 µM (active)
Potency [10]: 1.26 µM (active)
Potency [11]: 2.51 µM (active)
Potency [12]: 0.794 µM (active)
Potency [20]: 0.631 µM (active)
Potency [13]: 1.26 µM (active)
Potency [14]: 3.98 µM (active)
Potency [15]: 6.31 µM (active)
Potency [16]: inactive

[CH3][Hg][Cl]
outcome [19]: inactive
Potency [2]: 39.8 µM (active)
Potency [3]: 39.8 µM (active)
Potency [4]: 50.1 µM (active)
Potency [6]: 5.01 µM (active)
Potency [7]: 3.98 µM (active)
Potency [8]: 3.16 µM (active)
Potency [9]: 3.16 µM (active)
Potency [10]: 5.01 µM (active)
Potency [11]: 7.94 µM (active)
Potency [12]: 3.98 µM (active)
Potency [20]: 3.16 µM (active)
Potency [13]: 2.51 µM (active)
Potency [14]: 39.8 µM (active)
Potency [16]: 25.1 µM (active)
Potency [17]: 66.8 µM (active)
Potency [18]: 10.6 µM (active)

OC(c1ccc(Cl)cc1)(c1ccc(Cl)cc1)C(Cl)(Cl)Cl
Potency [1]: inactive
outcome [19]: inactive
Potency [2]: inactive
Potency [3]: inactive
Potency [4]: inactive
Potency [5]: inactive
Potency [6]: inactive
Potency [7]: inactive
Potency [8]: inactive
Potency [9]: inactive
Potency [10]: inactive
Potency [11]: inactive
Potency [12]: inactive
Potency [20]: inactive
Potency [13]: inactive
Potency [14]: inactive
Potency [15]: inactive
Potency [16]: 39.8 µM (active)
Potency [17]: inactive

O=C(O)C1C(C(=O)O)C2(Cl)C(Cl)=C(Cl)C1(Cl)C2(Cl)Cl (configuration not stated)
Potency [1]: inactive
outcome [19]: inactive
Potency [2]: inactive
Potency [3]: inactive
Potency [4]: inactive
Potency [5]: inactive
Potency [6]: inactive
Potency [7]: inactive
Potency [8]: inactive
Potency [9]: inactive
Potency [10]: inactive
Potency [11]: inactive
Potency [12]: inactive
Potency [20]: inactive
Potency [13]: inactive
Potency [14]: inactive
Potency [15]: inactive
Potency [16]: inactive
Potency [17]: inactive
Potency [18]: inactive

C(=NC1CCCCC1)=NC1CCCCC1
Potency [1]: inactive
outcome [19]: inactive
Potency [2]: inactive
Potency [3]: inactive
Potency [4]: inactive
Potency [5]: inactive
Potency [14]: inactive
Potency [15]: inactive
Potency [17]: inactive

O=C1C2(Cl)C3(Cl)C4(Cl)C(Cl)(Cl)C5(Cl)C3(Cl)C1(Cl)C5(Cl)C24Cl (configuration not stated)
Potency [1]: inactive
Potency [2]: 39.8 µM (active) and 50.1 µM (active)
Potency [3]: 39.8 µM (active)
Potency [4]: 25.1 µM (active) and 50.1 µM (active)
Potency [5]: 39.8 µM (active)
Potency [6]: 50.1 µM (active)
Potency [7]: 63.1 µM (active)
Potency [8]: 50.1 µM (active)
Potency [10]: 50.1 µM (active)
Potency [12]: 39.8 µM (active) and 50.1 µM (active)
Potency [20]: inactive
Potency [13]: inactive
Potency [14]: 31.6 µM (active) and 79.4 µM (active)
Potency [15]: 25.1 µM (active) and 50.1 µM (active)
Potency [16]: 17.8 µM (active) and 28.2 µM (active)
Potency [17]: 4.22 µM (active) and 9.44 µM (active)
Potency [18]: 26.6 µM (active) and 29.8 µM (active)
